Screening data as filed in PubChem.
NPC1 prom act: activators of NPC1 promoter; Huh7 NPC1 promoter luciferase reporter, 24 h; Potency, µM (top dose mostly 9.22 µM), for inactives: at the top dose activation, usual class: activators; actives 2.4% (n = 320,000); note: % of control where 0% means no effect; nearly all actives have a fitted effect of over 60% in size
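Readout is luciferase luminescence, reflecting NPC1 promoter activation in stably transfected Huh7 cells after 24 h compound exposure at 37 °C in reduced-serum medium with 10% FBS.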
FLuc modulator: inhibits or activates purified firefly luciferase, miR-21 counter-screen; purified FLuc, Km substrates, luminescence inhibition; actives 6.9% (n = 360,000); P08659; Potency, µM (series often up to 57.5 µM), inactives show at the highest dose activity change, negative = inhibition, most hits filed as inhibitors; AID 588342;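 note: plate controls were vehicle for no effect and reference inhibitor for full effect; nearly all actives have a fitted effect of over 55% in size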
Target sequence (P08659 whole entry, looked up): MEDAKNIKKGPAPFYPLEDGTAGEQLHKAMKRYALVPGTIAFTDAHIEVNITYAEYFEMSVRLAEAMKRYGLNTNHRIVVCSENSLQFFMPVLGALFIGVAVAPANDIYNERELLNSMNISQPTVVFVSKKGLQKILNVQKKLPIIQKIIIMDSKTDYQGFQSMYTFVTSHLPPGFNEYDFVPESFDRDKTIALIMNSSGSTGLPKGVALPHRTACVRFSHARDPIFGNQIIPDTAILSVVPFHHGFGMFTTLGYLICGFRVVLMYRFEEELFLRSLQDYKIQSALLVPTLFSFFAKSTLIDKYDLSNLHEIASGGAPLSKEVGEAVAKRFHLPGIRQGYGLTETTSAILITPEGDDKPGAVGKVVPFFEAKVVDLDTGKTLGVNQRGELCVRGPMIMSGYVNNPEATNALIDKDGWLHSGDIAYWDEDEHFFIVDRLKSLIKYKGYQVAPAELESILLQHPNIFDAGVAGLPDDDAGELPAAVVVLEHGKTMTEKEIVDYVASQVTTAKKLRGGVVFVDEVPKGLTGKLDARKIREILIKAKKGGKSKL
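Biochemical qHTS of compounds, final roughly 60 µM downward over six points, against 10 nM purified firefly luciferase using Km concentrations of substrates (10 uM D-luciferin, 10 uM ATP) in Tris acetate pH 7.5 buffer; luminescence output.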
Rab9 prom act: activates the Rab9 promoter. Huh7 Rab9 promoter-luciferase reporter, luminescence, 24 h. Potency, µM (highest dose often 9.22 µM), inactives show at the highest dose activation, negative = inhibition, actives largely listed as activators. actives 2.8% (n = 320,000); note: % of control where 0% means no effect; nearly all actives have a fitted effect of over 60% in size
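Luciferase signal after 10 min detection reagent at ambient indicates Rab9 promoter upregulation; stably transfected Huh7 cells were treated 24 h with compound in DMSO at 37 °C, 5% CO2.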
ELG1 repair inh: inhibitors of ELG1-dependent DNA repair in HEK293T cells; HEK293T ELG1-luciferase reporter, luminescence, 16 h; DNA damage induced by 5-fluorouridine; Potency, µM (highest dose often 46.1 µM), without a hit: at the highest dose activity change, negative = inhibition, usual class: inhibitors; actives 2.3% (n = 330,000); AID 504467; note: % is set by controls: 0 for no effect and ±100 for the full control effect; nearly all actives have a fitted effect of over 55% in size
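Luminescence from the luciferase reporter, measured 30 min after ONE-Glo reagent at room temperature, was the read-out. Beforehand, 2,000 cells per well were exposed for 16 hr at 37 °C to 5-fluorouridine together with compound or vehicle.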
SMN2 splice enh: enhancers of SMN2 splice variant expression; HEK293 SMN2-luciferase splicing reporter, luminescence, 30-36 h; Potency, µM (titrated, usually from 46.1 µM), for the others: at the top dose activity change, positive = activation, hits mostly activators; actives 2.8% (n = 210,000); AID 1458; note: % of control where 0% means no effect; nearly all actives have a fitted effect of over 55% in size
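HEK293 cells carry an SMN2 […]–luciferase reporter in which exon 7 inclusion puts luciferase in frame. Cells were plated 10-12 h before compound addition, then incubated 30-36 h at 37C. ONE-Glo luminescence was read; sodium butyrate at 4.5 mM final served as control.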
ELG1 genotoxic: inducers of genotoxicity in HEK293T ELG1-luciferase cells; actives 1.3% (n = 330,000); AID 504466; HEK293T ELG1-luciferase reporter, luminescence, 16 h; Potency, µM (highest dose often 46 µM), without a hit: top-dose activity change, positive = activation, usual class: activators; note: % of control where 0% means no effect; nearly all actives have a fitted effect of over 60% in size
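Screening used a luciferase reporter fused to human ELG1 in HEK293T cells. Luminescence was read on a CCD plate imager after 16 hr exposure and 30 min ONE-Glo incubation.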
* marks the source's active call; other numbers are inactive results; u = inconclusive; x = no result shown; [ ] = remark or other dose. Compounds with a hit are over-represented: about 9.3% of the library has one in this group of screens. Calls come from the whole dose curve; as a rule, active = well fitted curve in the direction sought with a large enough effect; inconclusive = small, poorly fitted or top-dose-only effect, or another doubt; inactive = no such curve, though single readings can be large; an effect the other way counts as inactive or inconclusive. Potency is the fitted concentration of half-maximal effect.

SMILES | NPC1 prom act | FLuc modulator | Rab9 prom act | ELG1 repair inh | SMN2 splice enh | ELG1 genotoxic
NC(=O)c1cccc(-c2cccc(OC(=O)NC3CCCCC3)c2)c1 | -0.1% | u | -0.4% | u | x | 10.8%
C=CC[C@@H](CC(=O)N(CCO)Cc1ccccc1)C(=O)NC[C@H](OC(=O)[C@@H](CC=C)CC(=O)OC(C)(C)C)c1ccccc1 | x | x | x | 20.6µM* | x | -15.8%
O=c1[nH]c(=O)n(CCC2=CCCCC2)c(O)c1/C=N/Nc1cccc2ccccc12 | 14.0% | -2.7% | -3.8% | -18.7% | x | -7.1%
Cc1cccc(OCC(=O)N2CCN(Cc3ccncc3)CC2)c1 | 4.6% | 3.3% | -3.1% | 0.0% | -15.5% | 1.5%
COCCCn1c(N)c(C(=O)OC(C)COC)c2nc3ccccc3nc21 (stereo not given) | 0.2% | -0.2% | -0.3% | u | 12.4% | -8.1%
COc1cccc(OCc2cc(C(=O)N3C[C@H]4C[C@@H](C3)c3cccc(=O)n3C4)no2)c1 | 3.16µM* | 16.9µM* | 3.98µM* | u | x | 18.3µM*
COc1ccc(OCCOc2cccc(C=C3C(=O)NC(=O)NC3=O)c2)cc1 | 0.316µM* | 8.49µM* | 0.112µM* | u | x | 0.9%
C#C[C@]1(O)CC[C@H]2[C@@H]3CCC4=CC(=O)CC[C@]4(C)[C@H]3CC[C@@]21C | 0.2% | -2.3% | 2.1% | 11.3% | -41.6% | 0.7%
O=c1[nH]c(=O)n(Cc2ccc(F)cc2)c(O)c1C=NCCCO | 1.5% | 2.0% | -7.2% | 16.3% | 0.7% | -1.2%
CCc1nnc(NC(=O)CSc2ccc(-c3ccco3)nn2)s1 | 0.4% | 15.1µM* | -0.5% | 0.0% | -25.8% | 10.0%
COc1ccc(-n2c(/C=C3\C(=O)Nc4ccccc43)nc3ccccc3c2=O)cc1 | -3.7% | -3.5% | -2.0% | 17.3% | -12.8% | 0.4%
COc1cc(C(=O)Nc2ccc(Br)cc2C(=O)c2ccccc2)cc(OC)c1OC | 1.3% | 1.2% | 0.0% | -15.8% | -7.5% | 1.6%
CC[C@]1(O)CC(O[C@@H]2CC(N(C)C)C(O)C(C)O2)c2c(cc3c(c2O)C(=O)c2c(O)cccc2C3=O)C1C(=O)OC (stereo not given in full) | x | x | x | x | 0.794µM* | x
Nc1c2c(nc3sc4c(c13)CCCCC4)CCCC2 | 3.98µM* | 6.01µM* | u | u | 11.2µM* | -5.2%
C[C@H]1O[C@@H](O[C@H]2[C@@H](O)C[C@H](O[C@H]3[C@@H](O)C[C@H](O[C@H]4CC[C@@]5(C)[C@H](CC[C@@H]6[C@@H]5CC[C@]5(C)[C@@H](C7=CC(=O)OC7)CC[C@]65O)C4)O[C@@H]3C)O[C@@H]2C)C[C@H](O)[C@@H]1O | -39.0% | 6.3% | -43.9% | 0.146µM* | x | -17.4%
O=C1NC(=S)NC(=O)C12C(c1ccc(F)cc1)NC(=S)NC2c1ccc(F)cc1 (stereo not given) | -3.4% | 1.3% | 0.7% | -2.1% | 1.58µM* | -0.4%
Cc1cc(=O)oc2cc(OCC(=O)N3CCN(C(C)c4ccccc4)CC3)c(Cl)cc12 (stereo not given) | 0.2% | 3.8% | -3.0% | 20.6µM* | x | -3.6%
COCCCn1c(N)c(C(=O)NCc2ccco2)c2nc3ccccc3nc21 | -3.9% | -1.6% | -1.1% | u | x | -1.4%
COc1cc(OC)cc(C(=O)NC(=S)N2C[C@H]3C[C@H](C2)c2cccc(=O)n2C3)c1 | 2.0% | 1.6% | -2.7% | -15.0% | x | 4.3%
O=P(Oc1ccccc1)(Oc1ccccc1)C(Nc1ccccc1)c1ccccc1 (stereo not given) | 0.5% | 4.5% | -3.3% | 20.6µM* | -10.8% | -15.4%
CC[C@@]1(O)CC(O)c2c(cc3c(c2O)C(=O)c2c(O)ccc(O)c2C3=O)C1C(=O)OC (stereo not given in full) | x | x | x | x | -10.1% | x
COc1ccc2[nH]c(C)c(CCNCc3cc(OC)c(OC)c(OC)c3)c2c1 | -7.6% | -2.6% | 0.6% | 0.0% | -13.7% | -8.2%
CCOC(=O)c1ccc(NC(=O)C2C3C=CC(O3)C2C(=O)O)cc1 (stereo not given) | 4.3% | -1.9% | 1.1% | u | 12.8% | 12.6%
CNC(=O)Oc1cccc(-c2cn3cc(OC(=O)NC)ccc3n2)c1 | 3.55µM* | 3.79µM* | u | u | 12.6µM* | 20.6µM*
CN1C2CCC1/C(=C/c1ccccn1)C(=O)/C2=C\c1ccccn1 | -30.6% | -9.2% | -44.6% | 1.84µM* | -126.1% | -23.4%
SMILES | NPC1 prom act | FLuc modulator | Rab9 prom act | ELG1 repair inh | SMN2 splice enh | ELG1 genotoxic
O=C(Nc1ccc(F)cc1)Oc1ccc[nH]c1=O | 16.9% | 19µM* | 8.4% | u | x | 12.4%
O=C(c1cccc(Cl)c1)C1CCCN(Cc2ccon2)C1 (stereo not given) | -3.0% | 0.3% | -6.6% | 0.58µM* | x | -5.6%
OC[C@H]1O[C@@H](n2cnc3cc(Cl)c(Cl)cc32)[C@H](O)[C@@H]1O | -1.3% | 2.7% | 0.7% | 8.91µM* | x | -33.0%
CCC(C)OC(=O)c1c(N)n(Cc2cccs2)c2nc3ccccc3nc12 (stereo not given) | -3.1% | 0.7% | 0.9% | u | u | -12.3%
NC(=O)c1sc2nc3c(c(-c4cccs4)c2c1N)CCCC3 | -2.9% | 0.1% | 2.5% | 2.31µM* | 23.7% | -15.4%
O=C(C[N+]12CCC(CC1)C(CO)C2)c1ccc([N+](=O)[O-])cc1 (stereo not given) | -1.2% | -0.7% | -8.2% | 9.2µM* | -16.7% | -8.5%
COc1ccc(NC2CC(=O)N(C(C)C)C2=O)cc1 (stereo not given) | u | 15.1µM* | 3.16µM* | u | 15.8µM* | 4.11µM*
O=C(Nc1ccccc1OC(=O)N1CCCCC1)N1CCCCC1 | 7.9% | -2.0% | -2.7% | 14.7% | -3.7% | -0.8%
C=CCn1c(O)c(C(C)=NCc2cc(OC)cc(OC)c2)c(=O)[nH]c1=O | 2.2% | 7.6% | u | u | -38.7% | -11.2%
Nc1ccccc1C(=O)OCC(=O)N1CCc2ccccc21 | u | 9.53µM* | 2.51µM* | u | 35.0% | 9.2µM*
CCCCn1c(=O)c(C(=O)NCc2ccc(Cl)cc2)c(O)c2ccccc21 | -5.5% | 2.7% | -4.0% | -19.5% | x | 5.3%
CCC(C)NC(=O)c1c(N)n(CC2CCCO2)c2nc3ccccc3nc12 (stereo not given) | -3.1% | 2.6% | 3.6% | 20.6µM* | -3.5% | -3.0%
CC(N)Cc1c[nH]c2c1ccc1ccccc12 (stereo not given) | 9.8% | -2.6% | 0.1% | u | x | 0.2%
CCN(CC)C(=O)c1ccc(NC(=O)c2ccc(-c3nn(C)c(=O)c4ccccc34)cc2)cc1 | -1.2% | -9.2% | 1.5% | -10.8% | -4.3% | 0.3%
O=C(CSc1ccc(-c2ccco2)nn1)Nc1ccccc1 | 2.7% | u | 17.7% | u | -21.0% | -1.2%
O=C(c1ccc2c3c(cccc13)CC2)C1CCCN(CC2CC2)C1 (stereo not given) | 0.3% | 5.7% | -11.8% | 16.6% | x | -8.9%
COC(=O)[C@@H]1C[C@H]1[C@@H](NP(=O)(c1ccccc1)c1ccccc1)c1ccccc1 | -3.4% | 3.7% | -2.6% | u | 10µM* | 18.4µM*
COc1ccc(OC(=O)Nc2ccccc2)cc1 | 1.2% | u | -2.2% | u | u | u
